Assay results from the supplement of paper PMC11219838.
Unmarked numbers belong to inactive results.

How the values were obtained:
Conditions in all cases: 60 µM; 5 days; temperature: 20 °C
Meloidogyne hapla J2 = assay: proportion of mobile M. hapla J2 relative to DMSO control (fraction of DMSO control); higher = more viable, less nematicidal, active = 0.7 or less
In short: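 About 25 M. hapla J2 were added per 96-well well in distilled water, and compound was pinned to 60 µM final (0.6% v/v DMSO). Sealed plates were shaken at 200 rpm for 5 days at 20 °C, then 2 µL 1 M NaOH was added before microscopic mobility scoring. Mobility was divided by the mean of eight DMSO wells on the same plate, and two biological replicates were averaged.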

Ditylenchus dipsaci = assay: proportion of mobile D. dipsaci (mixed stage) relative to DMSO control (fraction of DMSO control); higher = more viable, less nematicidal, active = 0.86 or less; extreme values may be limits of the assay
In short: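 D. dipsaci were grown on pea plants in Gamborg B-5 agar and extracted through a filter funnel into water, and about 20 worms were added per 96-well well in distilled water. Compound was pinned to 60 µM final (0.6% v/v DMSO), and sealed plates were shaken at 200 rpm for 5 days at 20 °C. After 2 µL 1 M NaOH was added, mobile worms were scored microscopically. Mobility was expressed relative to DMSO controls and averaged over two biological replicates.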

[1] = tested on: Caenorhabditis elegans dauer (daf-2(e1370)); assay: proportion of mobile C. elegans dauer larvae relative to DMSO control (fraction of DMSO control); higher = more viable, less nematicidal, active = 0.63 or less; extreme values may be limits of the assay
In short: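 The proportion of mobile worms, relative to DMSO wells, was scored by dissection microscope and averaged over two biological replicates. Worms were C. elegans dauers, about 20 per well in liquid NGM in 96-well plates, generated from synchronized larvae on MYOB plates with E. coli OP50 at 25 °C for 48 h. They were treated with compound pinned to 60 µM final (0.6% v/v DMSO) and kept in sealed plates shaken at 200 rpm for 5 days at 20 °C.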

Row | SMILES | proportion of mobile M. hapla J2 (Meloidogyne hapla J2) | proportion of mobile D. dipsaci (Ditylenchus dipsaci) | proportion of mobile C. elegans dauer larvae [1]
1 | COc1ccc(CCC(=O)Nc2ccc(-c3noc(COc4ccccc4C)n3)cc2)cc1 | 0.898 | 1 | 
2 | Clc1ccccc1CSc1nnc(-c2ccncc2)o1 | 0.974 | 1 | 
3 | CCOc1ccc(-c2nc(-c3cccnc3)no2)cc1OCC | 0.906 | 1 | 
4 | CCOc1ccccc1-c1nc(-c2ccc(Br)cc2)no1 | 0.916 | 1 | 
5 | Cc1cccc(-c2noc(COc3ccc(Cl)cc3C)n2)c1 | 0.925 | 1 | 
6 | Cc1cc(Cl)ccc1OCc1nc(-c2cccnc2)no1 | 1 | 1 | 
7 | Brc1ccc(-c2nnc(SCc3ccccc3)o2)cc1 | 1.04 | 1 | 
8 | CCCCC(=O)Nc1ccccc1-c1nc(-c2ccccn2)no1 | 1.06 | 1 | 
9 | CCC(=O)Nc1ccccc1-c1nc(-c2ccccn2)no1 | 0.865 | 1 | 
10 | CCOc1ccccc1-c1nnc(SCc2ccccc2)o1 | 0.891 | 1 | 
11 | Cc1ccccc1OCc1nc(-c2cccc(C(F)(F)F)c2)no1 | 0.946 | 1 | 
12 | Cc1cccc(-c2noc(-c3ccccc3Cl)n2)c1 | 0.894 | 1 | 
13 | O=C(Nc1ccc(-c2noc(COc3ccccc3)n2)cc1)c1ccc(F)cc1 | 1.03 | 1 | 
14 | c1coc(-c2nnc(-c3ccco3)o2)c1 | 1.03 | 1 | 
15 | COc1ccc(Cl)cc1-c1noc(-c2ccc(Cl)cc2)n1 | 0.906 | 1 | 
16 | COc1ccc(C)cc1NC(=O)CSc1nnc(-c2ccc(Br)cc2)o1 | 0.938 | 1 | 
17 | CCOc1ccccc1-c1nnc(SCC(=O)Nc2ccccc2)o1 | 0.907 | 1 | 
18 | O=S(=O)(CCC(F)=C(F)F)c1ncc(Cl)s1 [fluensulfone] |  | 1 | 1
19 | Cc1ccccc1-c1nc(-c2ccccc2Cl)no1 | 0.985 | 1 | 
20 | Cc1cc(Cl)ccc1OCc1nc(-c2ccccc2)no1 |  | 1 | 1
21 | CC(Oc1ccc(C(C)(C)C)cc1)c1nc(-c2ccncc2)no1 (configuration not stated) |  | 1 | 1

Row | SMILES | proportion of mobile M. hapla J2 (Meloidogyne hapla J2) | proportion of mobile D. dipsaci (Ditylenchus dipsaci) | proportion of mobile C. elegans dauer larvae [1]
22 | CCCc1nnc(CSc2nnc(-c3ccc(Cl)cc3)o2)o1 |  | 0.812 (active) | 1
23 | COc1ccc(-c2nnc(SCC(=O)Nc3c(F)cc(F)cc3Br)o2)cc1 |  | 1 | 1
24 | N#Cc1ccc(OCc2nc(-c3cccs3)no2)cc1 |  | 1 | 1
25 | Clc1ccc(-c2nc(-c3ccccc3Br)no2)cc1 |  | 1 | 1
26 | CSc1ccccc1-c1nc(-c2cccnc2)no1 |  | 1 | 0.684
27 | Cn1c(SCc2nc(-c3cccs3)no2)nnc1-c1ccco1 |  | 1 | 1
28 | Cc1ccccc1CSc1nnc(-c2ccncc2)o1 |  | 1 | 1
29 | Clc1ccc(CSc2nnc(-c3ccccc3)o2)c(Cl)c1 |  | 1 | 1
30 | O=C(CSc1nnc(-c2cccnc2)o1)c1ccc2ccccc2c1 |  | 1 | 1
31 | Cc1ccc(-c2nnc(SCC(=O)Nc3ccccc3)o2)cc1 |  | 1 | 1
32 | CCn1c(C)cc(C(=O)CSc2nnc(-c3ccccc3)o2)c1C |  | 1 | 1
33 | O=C(Nc1ccc(-c2noc(-c3ccc(Cl)cc3)n2)cc1)c1ccco1 |  | 1 | 1
34 | Cc1ccc(NC(=O)CSc2nnc(-c3ccncc3)o2)cc1Cl |  | 1 | 1
35 | Cc1ccc(-c2noc(COc3ccc(Cl)cc3C)n2)cc1 |  | 1 | 1
36 | COc1ccc(Cl)cc1NC(=O)CSc1nnc(-c2ccco2)o1 |  | 1 | 1
37 | Cc1ccccc1-c1noc(COc2ccccc2)n1 |  | 1 | 1
38 | Clc1ccc(-c2noc(-c3ccc4c(c3)OCCO4)n2)cc1 |  | 1 | 1
39 | O=C(CSc1nnc(-c2ccccc2)o1)NCc1ccccc1 |  | 1 | 1
40 | Nc1nc(CSc2nnc(-c3ccccc3)o2)cs1 |  | 1 | 1
41 | O=C(CSc1nnc(-c2ccccc2)o1)Nc1ccc(Br)cc1F |  | 1 | 1
